Reference: PubChem BioAssay (Tox21)
Several values for one entry are separate records, joined by “and”; a condition that tells them apart may be missing. Identical values can stand only once. Results filed as inconclusive are left out. Some structures have more than one record in an assay (separate samples or runs), and their calls can disagree. Activity calls are given as the source filed them. The call rests on the fitted dose curve; in most records, active means well fitted curve in the direction sought with a large enough effect in the repeat runs; inconclusive means weak or mixed curves; inactive means no such curve, though single readings can be large; an effect the other way counts as inactive or inconclusive.

Legend:
[1] = qHTS assay to identify small molecule antagonists of the estrogen related receptor (ERR) signaling pathway from Tox21 library (AID 1224848); conditions: ERR reporter cell line, luciferase antagonist mode, 18 h; series mostly up to 92.4 µM; further: nearly all actives have a fitted effect of over 50% in size; further: potency means the concentration at half of the fitted maximal effect
Outline: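 Cells: ERR line, 2,000/well; 6 h preincubation 37 C/5% CO2. Cpd in DMSO via pin tool; 18 h, 37 C. ONE-Glo, 30 min RT, luminescence.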

[2] = qHTS RealTime-Glo MT Cell Viability Assay in HepG2 cells - 24 hour (AID 1224867); conditions: RealTime-Glo luminescence; series mostly up to 76.8 µM; further: nearly all actives have a fitted effect of over 50% in size
Outline: (§1)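 Real-time, nonlytic viability: 600 HepG2 cells/well mixed with NanoLuc enzyme plus prosubstrate; 5 h settle, compound (DMSO) added by pintool; luminescence monitored over 40 h at 37 C.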

[3] = qHTS RealTime-Glo MT Cell Viability Assay in HEK293 cells - 32 hour (AID 1224868); conditions: RealTime-Glo luminescence; series mostly up to 76.8 µM; further: top concentration of the series differs between compounds; nearly all actives have a fitted effect of over 50% in size
Outline: (§2)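 Cells + reagent dispensed (600 cells/well, HEK293) → 5 h at 37 C/5% CO2 → 23 nL compound in DMSO pinned → 40 h at 37 C → luminescence read at 0, 8, 16, 24, 32, 40 h.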

[4] = A CellTox Green Cytotoxicity Assay to monitor cytotoxicity in HEK293 cells - 0 hour (AID 1224869); conditions: CellTox Green fluorescence; series mostly up to 76.8 µM; further: nearly all actives have a fitted effect of over 50% in size
Outline: (§3)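 HEK293 cells, 600/well, were preincubated 5 hours and then exposed to compounds at 37 C for up to 40 hours. A cell-impermeant cyanine dye staining dead-cell DNA was read by fluorescence at 0, 8, 16, 24, 32 and 40 h time points.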

[5] = qHTS RealTime-Glo MT Cell Viability Assay in HepG2 cells - 40 hour (AID 1224870); conditions: RealTime-Glo luminescence; series mostly up to 76.8 µM; further: nearly all actives have a fitted effect of over 50% in size
Outline: (§4)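 HepG2 cells mixed with RealTime-Glo MT reagents (NanoLuc plus cell-permeant prosubstrate) were seeded at 600 cells/well, incubated 5 h at 37 C/5% CO2, then pinned with compounds in DMSO; nonlytic luminescence tracked viability during 40 h treatment.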

[6] = A CellTox Green Cytotoxicity Assay to monitor cytotoxicity in HEK293 cells - 40 hour (AID 1224871); conditions: CellTox Green fluorescence; series mostly up to 76.8 µM; further: nearly all actives have a fitted effect of over 45% in size
Outline: as §3

[7] = qHTS RealTime-Glo MT Cell Viability Assay in HEK293 cells - 16 hour (AID 1224872); conditions: RealTime-Glo luminescence; series mostly up to 76.8 µM
Outline: as §2

[8] = qHTS RealTime-Glo MT Cell Viability Assay in HepG2 cells - 8 hour (AID 1224873); conditions: RealTime-Glo luminescence; series mostly up to 76.8 µM; further: nearly all actives have a fitted effect of over 55% in size
Outline: as §4

[9] = qHTS RealTime-Glo MT Cell Viability Assay in HEK293 cells - 40 hour (AID 1224874); conditions: RealTime-Glo luminescence; max response: stronger effect = lower value; further: nearly all actives have a fitted effect of over 50% in size; further: potency means the concentration at half of the fitted maximal effect
Outline: (§5)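 600 cells/well were plated with the nonlytic NanoLuc/prosubstrate reagent, pre-incubated 5 h, then given 23 nL of compound in DMSO. Incubation at 37 C for 40 h, with luminescence from viable-cell-reduced substrate read repeatedly from 0 h.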

[10] = A CellTox Green Cytotoxicity Assay to monitor cytotoxicity in HepG2 cells - 16 hour (AID 1224876); conditions: CellTox Green fluorescence; series mostly up to 76.8 µM; further: nearly all actives have a fitted effect of over 45% in size
Outline: (§6)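 HepG2 cells, 600/well, preincubated 5 h with CellTox Green dye, then exposed to Tox21 compounds in DMSO at 37 C for up to 40 h. Dead-cell DNA fluorescence read at the indicated time point.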

[11] = qHTS RealTime-Glo MT Cell Viability Assay in HepG2 cells - 32 hour (AID 1224877); conditions: RealTime-Glo luminescence; series mostly up to 76.8 µM; further: nearly all actives have a fitted effect of over 55% in size
Outline: as §1

[12] = A CellTox Green Cytotoxicity Assay to monitor cytotoxicity in HepG2 cells - 24 hour (AID 1224878); conditions: CellTox Green fluorescence; series mostly up to 76.8 µM; further: nearly all actives have a fitted effect of over 45% in size
Outline: as §6

[13] = A CellTox Green Cytotoxicity Assay to monitor cytotoxicity in HepG2 cells - 40 hour (AID 1224879); conditions: CellTox Green fluorescence; series mostly up to 76.8 µM; further: nearly all actives have a fitted effect of over 40% in size
Outline: as §6

[14] = qHTS RealTime-Glo MT Cell Viability Assay in HEK293 cells - 0 hour (AID 1224880); conditions: RealTime-Glo luminescence; series mostly up to 76.8 µM; further: top concentration of the series differs between compounds; nearly all actives have a fitted effect of over 45% in size
Outline: as §5

[15] = A CellTox Green Cytotoxicity Assay to monitor cytotoxicity in HEK293 cells - 32 hour (AID 1224881); conditions: CellTox Green fluorescence; series mostly up to 76.8 µM; further: nearly all actives have a fitted effect of over 40% in size
Outline: as §3

[16] = A CellTox Green Cytotoxicity Assay to monitor cytotoxicity in HepG2 cells - 0 hour (AID 1224882); conditions: CellTox Green fluorescence; series mostly up to 76.8 µM; further: nearly all actives have a fitted effect of over 35% in size
Outline: as §6

[17] = A CellTox Green Cytotoxicity Assay to monitor cytotoxicity in HepG2 cells - 32 hour (AID 1224883); conditions: CellTox Green fluorescence; series mostly up to 76.8 µM; further: nearly all actives have a fitted effect of over 50% in size
Outline: as §6

[18] = A CellTox Green Cytotoxicity Assay to monitor cytotoxicity in HEK293 cells - 8 hour (AID 1224884); conditions: CellTox Green fluorescence; series mostly up to 76.8 µM; further: nearly all actives have a fitted effect of over 35% in size
Outline: as §3

[19] = A CellTox Green Cytotoxicity Assay to monitor cytotoxicity in HEK293 cells - 24 hour (AID 1224875); conditions: CellTox Green fluorescence; series mostly up to 76.8 µM; further: nearly all actives have a fitted effect of over 45% in size
Outline: as §3
On the % scale 0 is the no-effect control and ±100 the full control effect.

Nc1cc([N+](=O)[O-])ccc1O
inactive: Potency [1] | outcome [2] | Potency [3] | outcome [4] | outcome [5] | Potency [6] | Potency [7] | outcome [8] | max response [9] -21.5% and -15.3% | Potency [10] | outcome [11] | Potency [12] | Potency [13] | Potency [14] | Potency [15] | outcome [16] | Potency [17] | outcome [18]

CC1=C(C)S(=O)(=O)CCS1(=O)=O
inactive: Potency [1] | outcome [2] | outcome [4] | outcome [5] | Potency [7] | outcome [8] | outcome [11] | Potency [12] | Potency [13] | Potency [14] | Potency [15] | outcome [16] | Potency [17] | outcome [18]

CCCCC(CC)COC(=O)C(C#N)=C(c1ccccc1)c1ccccc1 (stereo not given)
active: Potency [1] 23.7 µM
inactive: outcome [2] | outcome [4] | outcome [5] | Potency [6] | Potency [7] | outcome [8] | max response [9] -27.4% | Potency [19] | Potency [10] | outcome [11] | Potency [12] | Potency [13] | Potency [14] | Potency [15] | outcome [16] | Potency [17] | outcome [18]

Nc1ccccc1[N+](=O)[O-]
inactive: Potency [1] | outcome [2] | outcome [4] | outcome [5] | Potency [7] | outcome [8] | max response [9] 3.94% and 2.64% | Potency [19] | Potency [10] | outcome [11] | Potency [12] | Potency [13] | Potency [14] | Potency [15] | outcome [16] | Potency [17] | outcome [18]

CC(C)(N)CO
inactive: Potency [1] | outcome [2] | Potency [3] | outcome [4] | outcome [5] | Potency [6] | Potency [7] | outcome [8] | max response [9] 5.94% and 1.04% | Potency [19] | outcome [11] | Potency [12] | Potency [13] | Potency [14] | Potency [15] | outcome [16] | Potency [17] | outcome [18]

ON=C1CCCCC1
inactive: Potency [1] | outcome [2] | Potency [3] | outcome [4] | outcome [5] | Potency [6] | Potency [7] | outcome [8] | max response [9] -0.0267% and 0.158% | Potency [19] | Potency [10] | outcome [11] | Potency [12] | Potency [13] | Potency [14] | Potency [15] | outcome [16] | Potency [17] | outcome [18]

Fc1ccc(Br)cc1
inactive: Potency [1] | outcome [2] | Potency [3] | outcome [4] | outcome [5] | Potency [7] | outcome [8] | max response [9] 11.6% and 0.497% | Potency [10] | outcome [11] | Potency [12] | Potency [13] | Potency [14] | Potency [15] | outcome [16] | Potency [17] | outcome [18]

CN(C)CCCN
inactive: Potency [1] | outcome [2] | outcome [4] | outcome [5] | Potency [6] | Potency [7] | outcome [8] | max response [9] -0.421% and -3.46% | Potency [19] | Potency [10] | outcome [11] | Potency [12] | Potency [13] | Potency [14] | Potency [15] | outcome [16] | Potency [17] | outcome [18]

CCCCCCCCCCCCCCCO
inactive: Potency [1] | outcome [2] | Potency [3] | outcome [4] | outcome [5] | Potency [6] | Potency [7] | outcome [8] | max response [9] 0.0156% | Potency [19] | Potency [10] | outcome [11] | Potency [12] | Potency [13] | Potency [14] | Potency [15] | outcome [16] | Potency [17] | outcome [18]

COc1ccc(Nc2ccccc2)c(C)c1
inactive: Potency [1] | outcome [2] | Potency [3] | outcome [4] | outcome [5] | Potency [7] | outcome [8] | max response [9] 2.22% and -26.6% | Potency [10] | outcome [11] | Potency [12] | Potency [13] | Potency [14] | Potency [15] | outcome [16] | Potency [17] | outcome [18]

COS(C)(=O)=O
inactive: Potency [1] | outcome [2] | Potency [3] | outcome [4] | outcome [5] | Potency [6] | Potency [7] | outcome [8] | max response [9] 0.0927% and -3.51% | Potency [19] | Potency [10] | outcome [11] | Potency [12] | Potency [13] | Potency [14] | Potency [15] | outcome [16] | Potency [17] | outcome [18]

OCCOCCN1CCN(C2=Nc3ccccc3Sc3ccccc32)CC1
active: Potency [9] 9.52 µM
inactive: outcome [2] | Potency [3] | outcome [4] | outcome [5] | Potency [6] | Potency [7] | outcome [8] | max response [9] -19.6% | Potency [19] | Potency [10] | outcome [11] | Potency [12] | Potency [13] | Potency [14] | Potency [15] | outcome [16] | Potency [17] | outcome [18]

CCc1cccc(C)c1N
inactive: Potency [1] | outcome [2] | Potency [3] | outcome [4] | outcome [5] | Potency [7] | outcome [8] | max response [9] 1.23% and 1.97% | outcome [11] | Potency [12] | Potency [13] | Potency [14] | Potency [15] | outcome [16] | Potency [17] | outcome [18]

c1ccc2c(c1)ccc1ccccc12
inactive: outcome [2] | Potency [3] | outcome [4] | outcome [5] | Potency [7] | outcome [8] | max response [9] -10.3% | Potency [10] | outcome [11] | Potency [12] | Potency [13] | Potency [14] | outcome [16] | Potency [17] | outcome [18]
active: Potency [1] 47.2 µM and 24.3 µM
